The full list was thinned out, with hits kept by preference.
Ba CapD inh – blocks the Bacillus anthracis CapD enzyme | z-score (no concentration beside the values) | 140,000 compounds, 0.23% hits | purified CapD enzyme, fluorescence intensity read-out; active compounds read low; in the data active means z-score mostly below about -2.9, no sharp cut-off; inactive means mostly above about -1.9
Starred values were filed as active, the others as inactive.

SMILES	Ba CapD inh
CC(C)(C)c1ccc(S(=O)(=O)N(Cc2ccccn2)c2ccc3[nH]c(C(C)(C)C)cc3c2)cc1	-0.46
Cc1ccc(C2(CC(=O)OCCCC(C#N)c3ccccc3)CCOC(C)(C)C2)cc1 (stereo not drawn)	-0.41
COc1cc(CN2CCN(CCOC(=O)NNC(=O)c3ccccc3O)CC2)cc2c1OCO2	38
O=C(Nc1ccc(N2CCOCC2)cc1)Nc1ccc2nc(-c3ccco3)c(-c3ccco3)nc2c1	-3.7
CC1SC(C)C(=O)N(CC(=O)NCc2ccccc2)C1=O (stereo not drawn)	0.15
O=C(N/N=C/c1ccc(Br)cc1)c1ccc([N+](=O)[O-])o1	-1.5
Cc1n[nH]c(C)c1CC(=O)NCCc1ccccc1	-0.4
OCC1OC(Nc2ccccn2)C(O)C(O)C1O (stereo not drawn)	-0.04
CN(C)/C=C/C=C1\CCCC1=O	-9*
CN(C1CCN(Cc2ccc(-c3ccccc3)cc2)C1)S(=O)(=O)c1ccccc1Cl (stereo not drawn)	0.45
COc1cc(C2C3=C(CC(C)(C)CC3=O)OC3=C2C(=O)CC(C)(C)C3)cc(OC)c1OCc1ccc(Cl)c(Cl)c1	-1.3
CNc1sc2c(O)cc(=O)[nH]c2c1C#N	-1.5
CC(C)NC(=O)c1ccc2c(=O)n(Cc3ccco3)c(=S)[nH]c2c1	-5.1*
COc1ccc(C(=O)ON2C(=O)CCC2=O)cc1	-1.1
CN1/C(=C/C(=O)c2ccco2)Sc2ccccc21	-2
CCCn1c(/N=C/c2c[nH]c3ccccc23)nc2ccccc21	-4.1*
COC(=O)c1ccccc1N/C=C/c1ncc(C(F)(F)F)cc1Cl	0.23
COc1ccc(S(=O)(=O)N(C)c2ccc(C(N)=O)cc2)cc1OC	0.18
O=C(c1cccs1)c1cccs1	-0.64
CC(C)c1ccc(OCc2nnc(SCC(=O)NC3CCCCC3)o2)cc1	0.32
Cc1cc(=O)oc(C)c1C(=O)NCc1ccccc1	-3.7*
Cc1ccccc1C1(c2ccccc2C)CC1C(=O)Nc1ccc(Br)cc1 (stereo not drawn)	-0.045
COc1ccccc1N=Cc1ccc(O)c2c1OC(N)=C(C#N)C2c1cccc([N+](=O)[O-])c1 (stereo not drawn)	-0.23
CCOc1cc(C2C3=C(CC(C)(C)CC3=O)NC3=C2C(=O)c2ccccc23)ccc1O (stereo not drawn)	-0.6
O=C(Nc1cc(C(=O)N2CCN(c3ccc(F)cc3)CC2)ccc1N1CC2CC(C1)c1cccc(=O)n1C2)c1cccs1 (stereo not drawn)	0.14
SMILES	Ba CapD inh
O=C(O)CSCC(=O)Nc1ccc(-c2nc3ccccc3s2)cc1	82
CCn1cc(S(=O)(=O)c2ccc(OC)cc2)c(=O)c2ccccc21	-0.34
CN1C(=O)/C(=c2/[nH][nH]c(=O)/c2=C\C=C\c2ccccc2)C(=O)c2ccccc21	-5.2*
O=C1/C(=C/c2ccc(-c3cc(Cl)ccc3Cl)o2)C=C(c2ccccc2)N1c1ccc(Cl)cc1	0.04
CCOC(=O)c1c[nH]c(=S)[nH]1	0.14
O=c1c2ccccc2c(=O)n2n1CC=CC2	0.065
COc1ccc(C(NC(=O)c2cc(OC)c(OC)c(OC)c2)c2cc(Cl)c3cccnc3c2O)cc1 (stereo not drawn)	-0.12
Cc1ccc(/C=C2/SC(=O)N(CCC(=O)N3CCN(C)CC3)C2=O)cc1	-0.82
COC(=O)/C(C#N)=C/c1ccccc1C	-4.3*
O=C(NCCSCc1ccco1)Nc1cc(Cl)cc(Cl)c1	0.21
O=C1CCCC2=C1C(c1ccc(Cl)cc1)Nc1ccccc1N2 (stereo not drawn)	-2.6
COC(=O)C(C(=O)OC)C(Nc1ccccc1)c1ccccc1 (stereo not drawn)	-7.1*
O=C(NCC(F)(F)F)Nc1ccccc1	-0.63
N#Cc1c(NCc2ccccc2)ncc2c1Nc1ccccc1C2	43
O=C(O)c1cc(=O)c2cc(Br)ccc2o1	0.56
CN(C)/C=C/C(=O)c1ccc2c(c1)CCO2	-6.1*
Cc1ccc(NC(=O)Nc2ccc(C(N)=O)cc2)cc1	-0.15
CCOC(=O)c1c(NC(=O)CCN2C(=O)c3cccc4cccc(c34)C2=O)sc2c1CCC2	1.1
O=C1CN(/N=C/c2ccc([N+](=O)[O-])o2)C(=O)N1	-0.95
CN1C(=O)C(=Cc2ccc(-c3cccc(C(=O)O)c3)o2)C(=O)N(C)C1=S	-0.73
O=c1cc(O)c2sc3nc(-c4ccco4)cc(C(F)(F)F)c3c2[nH]1	-6.2*
O=C(NNC(=S)Nc1ccc(F)cc1)c1ccccc1Cl	0.15
S=c1[nH]c(=S)c2cnc(N3CCOCC3)nc2[nH]1	0.38
Nc1c(Nc2ccc(F)cc2)sc2c(O)cc(=O)[nH]c12	-4.1*
COC(CN(C)C(=O)c1ccc2c(c1)NC(=O)c1ccccc1S2)OC	-6*
SMILES	Ba CapD inh
CCOC(=O)c1sc(COc2ccc(C3SCCS3)cc2)nc1C	9.9
Cc1ccc(C2CC(=O)C3=C(C2)Nc2ccccc2NC3c2cccnc2)cc1 (stereo not drawn)	-4*
COc1ccc(NC(=O)CCCN2C(=O)/C(=C\c3ccco3)SC2=S)cc1	-0.32
CCCC(C)COC(=O)C1=C(C)NC(=O)NC1c1cc2c(cc1Br)OCO2 (stereo not drawn)	-0.41
S=c1sc2c(N3CCCCC3)ncnc2n1-c1ccccc1	-0.5
COc1cc(C2Nc3cc(C)ccc3NC3=C2C(=O)CC(c2ccccc2)C3)cc(OC)c1OC (stereo not drawn)	-0.49
COc1cccc2c1OCC(C(=O)Nc1ccc(Cl)cc1Cl)=C2	2
COC(=O)c1ccn(-c2nc(-c3ccco3)cc(C(F)(F)F)n2)n1	75
O=c1oc(-c2ccncc2)nc2sc3c(c12)CCCCC3	-0.15
CC(=O)c1ccc2c(c1)CCO2	0.43
N#C/C(=C\c1ccc(-c2cccc(C(=O)O)c2)o1)C(=O)NC1CCCCC1	-2.2
CC1=NN(c2ccccc2)C(=O)/C1=C/c1cn(CC(O)CN2CCCCC2)c2ccccc12 (stereo not drawn)	-4.8*
CSc1cccc(NC(=O)CC(CC(=O)O)c2ccc(C(F)(F)F)cc2)c1 (stereo not drawn)	0.69
Cc1nnc(C)n1/N=C/C=C\c1ccco1	-4.4*
CCCCN(CCCC)CCNS(=O)(=O)c1ccc(OC)cc1	0.75
O=C(c1cccs1)N1CCCCC1	0.45
CNS(=O)(=O)c1cc(C(=O)N2CCCCC2)ccc1OC	-0.73
C=CCN1C(=O)NC(=O)/C(=C/c2ccco2)C1=O	-0.03
COc1ccc(Oc2ccc(C(F)(F)F)cc2[N+](=O)[O-])cc1	-0.11
O=C(NN1S(=O)(=O)c2ccccc2S1(=O)=O)c1ccc(OCc2ccccc2Br)cc1	-0.18
Cc1ccc(S(=O)(=O)Nc2cccc3c(O)cccc23)cc1	-1.8
CCOC(=O)c1c(C)cccc1NC(=O)c1cccs1	-1.7*
COc1ccc(NS(=O)(=O)c2ccc(-c3cc(C(F)(F)F)no3)s2)cc1	-0.06
O=C1OC/C(=C(\O)c2ccc(Cl)cc2)C1=O	-5.4*
CCc1ccc(N=Cc2c[nH]c3ccccc23)cc1	-0.06
SMILES	Ba CapD inh
N#CC1=C(N)N(c2cccc(C(F)(F)F)c2)C(=O)C1	7.4
Nc1ccc(-c2nnc(-c3ccco3)o2)cc1	77
C=CCn1c(CC(C)C)nnc1SCC(=O)Nc1ccc(Cl)cc1	-0.43
O=C(O)CSCC(=O)N1CCN(c2ccc(Cl)cc2)CC1	-0.09
O=C(Nc1ccc(Cl)cc1)OCc1cc(-c2ccc(Cl)c(Cl)c2)on1	-0.18
CCOC(=O)Oc1c(Cl)cc2oc(=O)sc2c1Br	-5.3*
O=C(Nc1c(C(=O)N2CCOCC2)oc2ccccc12)c1cccs1	-3.6*
CCCS(=O)(=O)c1c(S(=O)(=O)CCC)c2ccccn2c1C(=O)N/N=C/c1c[nH]c2ccccc12	-0.21
O/C(=C/Sc1nnc(Cc2ccccc2)o1)c1ccc(F)cc1	0.1
CSC(C)C(=O)C1=C(O)c2ccccc2C1=O (stereo not drawn)	-2.1
CN(C)/C=C/C(=O)c1ccccc1	-4.9*
COc1ccc(/C=N/n2c(N(C(C)=O)C(C)=O)nc(-c3ccccc3)c2-c2ccccc2)cc1	-1.4
CCOC(=O)CC(=O)c1ccc([N+](=O)[O-])cc1	-0.14
CCC(Sc1nnc(-c2c[nH]c3ccccc23)n1CC)C(=O)OC (stereo not drawn)	-0.49
Cc1ccc(NC2OC(CO)C(O)C2O)cc1C (stereo not drawn)	0.56
COc1ccc(N(C(C)=O)S(=O)(=O)c2cc(OC)ccc2OC)cc1	-1.1
